Experimental findings from PubChem BioAssay AID504432 (National Center for Advancing Translational Sciences (NCATS), 2011) are described below.

The nature of this assay: Confirmation Concentration-Response Assay for lipid storage modulators: for probe SAR round 2. The settings on record: Drosophila S3 cells, BODIPY lipid droplet fluorescence, 18-24 h. From the text:
NIH Molecular Libraries Probe Production Centers Network [MLPCN] NIH Chemical Genomics Center [NCGC] MLPCN Grant: 1 R03 MH085686-01 Assay Submitter (PI): Beller, Mathias; Max-Planck-Institut fur Biophysikalische Chemie NCGC Assay Overview: Storing lipids as a reservoir for energy or the anabolism of elementary metabolites is a common feature of probably all cells and is conserved from bacteria to humans. The universal cellular lipid storage organelle is the so-called lipid storage droplet (LD). Although ubiquitous, LDs share a simple structure composed of a hydrophobic core that harbors the storage lipids, which is shielded by a droplet-specific phospholipid monolayer to which proteins are attached. […]
We dispensed 4 uL of cells at 1.25 x 10^6 cells/mL into LoBase Aurora COC 1,536-well plates (black walled, clear bottom) with a bottle-valve solenoid-based dispenser (Aurora) to obtain 5,000 cells/well. […] Fluorescence was detected by excitation of the fluorophores with a 488-nm laser on an Acumen Explorer (TTP Lab Tech). […] Cells were detected using channel 3 (575- 640 nm) with 5-um width and 100-um depth filters. The ratio of the total intensity in PMT channel 1 over total intensity of channel 3 was also calculated. […]

Inconclusive results are not listed. The source made the active and inactive calls. The call rests on the fitted dose curve; in most records, active means well fitted inhibition curve with a large enough effect; inconclusive means small, poorly fitted or top-dose-only effect, or another doubt; inactive means flat fitted curve, though single readings scatter.

On to `CCC/C=C/C/C=C/C=C/C=N/NN=O`, for which the Potency is 2810 nM (active).
